NTMT1 inh: blocks human N-terminal methyltransferase 1 activity; Q9BV86; NTMT1 MTase-Glo SAH luminescence, purified enzyme; Potency, µM (series often up to 114 µM), for the others: top-dose activity change, negative = inhibition, hits mostly inhibitors; 2.5% of 59,000 active; AID 1645870;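 also: plate controls were DMSO vehicle for no effect and no enzyme for full effect; nearly all actives have a fitted effect of over 65% in size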
Target sequence (Q9BV86 whole entry, looked up): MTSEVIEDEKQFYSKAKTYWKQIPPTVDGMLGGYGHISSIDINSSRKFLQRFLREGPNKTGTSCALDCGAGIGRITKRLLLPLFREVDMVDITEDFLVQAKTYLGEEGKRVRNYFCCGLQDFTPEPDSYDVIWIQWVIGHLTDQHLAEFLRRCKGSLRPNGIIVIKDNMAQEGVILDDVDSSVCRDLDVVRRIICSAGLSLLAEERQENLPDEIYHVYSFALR
OvCa metastasis: ovarian cancer metastasis inhibition, 3D TME model. SKOV3ip1-GFP adhesion/invasion on 3D omental model, fluorescence. 0.1% of 46,000 active. Potency, µM (highest dose often 45.8 µM), for inactives: top-dose activity change, negative = inhibition, hits mostly inhibitors;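 also: plate controls were DMSO wells for no effect and tomatine positive control wells for full effect; nearly all actives have a fitted effect of over 65% in size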
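Adhesion/invasion was scored as fixed GFP-labeled SKOV3ip1 cell counts (488/509 nm), normalized to DMSO and tomatine controls. Cancer cells in serum-free medium, with four compound doses (0.36-46 umol/L), sat 2 hr at RT then 16 hr at 37 C on a 48 hr fibroblast/mesothelial/ECM culture.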
p53null 32C kill: p53 null cell cytotoxicity, permissive temperature. AID 903. 0.62% of 55,000 active. Potency, µM (titrated, usually from 46.1 µM), inactives show top-dose activity change, negative = cytotoxicity, actives largely listed as cytotoxic. H1299-neo p53 null cells, ATP luminescence, 24 h, 32C;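 also: 0% = DMSO only and -100% = full killing by 100 µM tamoxifen; nearly all actives have a fitted effect of over 55% in size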
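ATP-content luminescence in p53-null H1299-neo cells after 24 h compound exposure (up to 46 uM) at 32C permissive temperature; 0% and 100% killing set by DMSO and 100 uM tamoxifen; Hill-equation AC50.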
p53null 39C kill: kills p53 null cells at the nonpermissive temperature; H1299 p53-null (neo) cells, 39C, ATPlite viability, 24 h; Potency, µM (doses to about 46.1 µM), for inactives: top-dose activity, negative = cell killing, usual class: cytotoxic; 0.97% of 55,000 active; AID 904;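 also: 0% = DMSO only and -100% = full killing by 100 µM tamoxifen; nearly all actives have a fitted effect of over 50% in size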
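Luminescent ATP signal reported cell survival after H1299 lines (neo, p53 null; or p53 A138V) received up to 46 uM compound and 24 hr incubation at 39C.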
FH mod: Identification of activators of human fumarate hydratase by quantitative high-throughput screening | Fumarate hydratase, mitochondrial (Homo sapiens), P07954 | FH coupled MDH/diaphorase resazurin fluorescence, 15 min | Potency, µM (titrated, usually from 79.9 µM), inactives show at the top dose activity change, negative = inhibition, hits mostly inhibitors | 0.22% of 54,000 active; also: the screen sought activators but most active calls are inhibition curves; nearly all actives have a fitted effect of over 45% in size
Target sequence (P07954 whole entry, looked up): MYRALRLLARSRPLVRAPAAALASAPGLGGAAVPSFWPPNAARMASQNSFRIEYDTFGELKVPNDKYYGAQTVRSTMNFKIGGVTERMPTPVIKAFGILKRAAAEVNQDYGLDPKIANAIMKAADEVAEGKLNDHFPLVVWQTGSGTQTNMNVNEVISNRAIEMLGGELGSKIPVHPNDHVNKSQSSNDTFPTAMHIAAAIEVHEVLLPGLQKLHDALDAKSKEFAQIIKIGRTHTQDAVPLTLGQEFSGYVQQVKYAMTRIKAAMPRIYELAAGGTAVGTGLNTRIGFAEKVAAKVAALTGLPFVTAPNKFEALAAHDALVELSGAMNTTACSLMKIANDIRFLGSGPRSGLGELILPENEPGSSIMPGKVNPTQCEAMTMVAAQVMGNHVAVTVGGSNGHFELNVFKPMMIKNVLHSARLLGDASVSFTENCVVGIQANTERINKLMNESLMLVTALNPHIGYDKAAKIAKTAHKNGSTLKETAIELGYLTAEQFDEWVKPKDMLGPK
* = called active by the depositor; i = inactive; ? = inconclusive; . = not tested or not shown; ! = a repeat was not active; [ ] = remark or other dose. Only a selection was taken, and hits are over-represented in it overall. Calls follow the shape of the dose curve; as a rule, active = well fitted curve in the direction sought with a large enough effect; inconclusive = small, poorly fitted or top-dose-only effect, or another doubt; inactive = no such curve, though single readings can be large; an effect the other way counts as inactive or inconclusive. Unless noted, % is scaled to controls: 0 for no effect and ±100 for the full control effect; potency is read from the fitted curve at half-maximal effect.

SMILES	NTMT1 inh	OvCa metastasis	p53null 32C kill	p53null 39C kill	FH mod
Cc1ccc(-c2ccc(=O)n(CC(=O)N(C)C3CCCCCC3)n2)cc1	-8.3%[57.5 µM]	.	.	.	.
COc1cc(Cl)c(C)cc1NC(=O)C1CCN(c2nc3ccccc3n3cccc23)CC1	25.4%	-1.7%	?	31.6µM*	-7.0%
O=C(N[C@H]1CCN(C(=O)c2cc(C(F)(F)F)cc(C(F)(F)F)c2)[C@H](Cc2ccc(Cl)cc2)C1)c1ccnc2ccccc12	-1.9%[29.8 µM]	.	.	.	?
CCOCc1nc2c(N)nc3ccccc3c2n1CC(C)(C)O	4.8%[57.5 µM]	.	.	.	0.5%
CCNC(=O)C1CCC(C(=O)Nc2ccc([S+](=O)([O-])Nc3nccs3)cc2)CC1 (centres undefined)	7.3%	.	.	.	.
CC(C)c1ccc(Nc2ncnc3c2nc2n3CCCC2)cc1	79.4µM*	-5.7%	-9.2%	?	-7.5%
N#C/C(=C\c1ccc(-c2ccc(C(=O)O)cc2)o1)C(=O)Nc1ccccc1C(=O)O	1.6%	-2.8%	2.8%	-1.3%	14.1µM*
COc1cccc(C(=O)Nc2nc3c(s2)CCCC3)c1	39.8µM*	i	12.6µM*	5.01µM*	-31.4%
O=C(Nc1cccnc1)c1cccs1	-6.1%	.	.	.	.
O=c1oc2c(O)c(O)cc3c(=O)oc4c(O)c(O)cc1c4c23	3.55µM*!	-2.8%	.	.	-11.7%[53.3 µM]
CCCCN(CCCNC(=O)c1cc(Nc2cccc(SC)c2)nc2ccccc12)Cc1ccccc1	3.0%	?	-18.8%	5.62µM*	?
COc1ncc(-c2ccc3c(Nc4cc(Oc5cc(F)cc(F)c5)cc(C(=O)O)c4)c(S(=O)(=O)NC4CC4)cnc3c2)c(OC)n1	11.2µM*!	.	.	.	-1.2%
O=C(Nc1ccccc1C(F)(F)F)c1noc2c1CCCCC2	.	i	10µM*	5.01µM*	.
Cc1ccc(CSc2nc3cccnc3n2Cc2ccc(C(=O)NCc3cccs3)cc2)cc1	?	1.2%	?	15.8µM*	-11.2%
CCc1ccc(-c2nc(CS(=O)CC(=O)NCc3ccc(F)cc3)c(C)o2)cc1 (centres undefined)	89.1µM*	-15.6%	12.4%	11.7%	-0.8%
COc1ccc2nc(-c3ccc(N)cc3)[nH]c2c1	.	.	12.6µM*	?	.
Cc1ccc(OCCSc2nc(-c3ccccc3C)nc3cc(=O)[nH]n23)cc1Cl	-26.2%	-3.3%	-6.5%	25.1µM*	?
CC(=O)OC[C@@]12[C@H](O)C[C@@H](C)[C@]3(C[C@@H](c4ccoc4)OC3=O)[C@H]1C[C@H](O)C[C@]21CO1	7.2%[29.8 µM]	.	.	.	-1.1%[53.3 µM]
Cc1cccc(-c2nc3nc(C)cc(N4CCN(c5ccccc5)CC4)n3n2)c1	-0.8%	i	2.3%	-15.9%	-3.0%
CN(C)CCCN1c2ccccc2CCc2ccc(Cl)cc21	?	-8.9%	.	.	-21.0%[53.3 µM]
COC(=O)NCC(c1cccnc1)N1CCN(c2ccccc2)CC1 (centres undefined)	.	.	-1.7%	-1.3%	.
NS(=O)(=O)Nc1ncnc(OCCOc2ncc(Br)cn2)c1-c1ccc(Br)cc1	?	.	.	.	1.7%
O=C(NCc1ccccc1)c1ccc(NC(=O)N2CCSc3ncccc32)cc1	89.1µM*	-3.6%	-5.4%	4.3%	-7.1%
CC(=O)c1[nH]cc(CCC(=O)O)c1CC(=O)O	10.8%[57.5 µM]	.	.	.	10.6%
CCOc1cccc(C2c3c(-c4cc(C)ccc4O)n[nH]c3C(=O)N2Cc2ccco2)c1 (centres undefined)	1.9%	?	?	?	?
SMILES	NTMT1 inh	OvCa metastasis	p53null 32C kill	p53null 39C kill	FH mod
NC(CC1c2ccccc2Oc2ccccc21)(C(=O)O)C1CC1C(=O)O (centres undefined)	23.3%	.	.	.	.
CC1=CC23[C@H](C=C(C(=O)O)[C@@H]2COC(=O)[C@]3(O)CO)[C@@H]1C (some centres undefined)	5.2%[57.5 µM]	.	.	.	-9.0%
O=[N+]([O-])c1ccccc1-c1nc(NCc2ccc(-c3cccnc3)cc2)c2ccccc2n1	11.1%	.	.	.	.
CC(C)(C)C(=O)Nc1ccc(-c2nc3ccc(NC(=O)C(C)(C)C)cc3[nH]2)cc1	10.4%	?	12.6µM*	3.98µM*	-4.3%
COc1cc2c3cc1Oc1cc(ccc1O)C[C@@H]1c4c(cc(OC)c(O)c4Oc4ccc(cc4)C[C@@H]3N(C)CC2)CC[N+]1(C)C	?	.	.	.	-5.6%[53.3 µM]
Cc1cc(O[C@@H](CCC(F)(F)F)c2ccc(C(=O)NCCC(=O)O)cc2)cc(C)c1-c1ccc(C(C)(C)C)cc1	31.6µM*	.	.	.	.
Cc1ccc(NC2=C(Cl)C(=O)c3ccccc3C2=O)cc1	.	.	.	19.0%	.
CNc1nc(Nc2cnn([C@H]3CCN(C4COC4)C[C@@H]3F)c2Cl)ncc1C(F)(F)F	-2.8%[57.5 µM]	.	.	.	-0.1%
CCCNC(=O)CCc1c(C)nc2nc(-c3cc(OC)cc(OC)c3)nn2c1C	-13.9%	-0.3%	-1.5%	-1.0%	-23.3%
CCCN(CCC)C(=O)Cn1c(=O)n(-c2ccc(CC)cc2)c(=O)c2c3c(sc21)CCC3	89.1µM*	-6.8%	22.5%	15.1%	-11.1%
CCCCN(C)CCCNC(=O)C1CCN(c2nc3ccc(CC)cc3s2)CC1	?	?	?	12.6µM*	-4.9%
CCOc1cccc(NC(=O)CSc2ncc(-c3ccccc3)[nH]2)c1	-2.8%	-0.6%	-10.8%	-20.9%	-25.7%
CCOc1ccc(CCNC(C)=O)cc1OCC	50.1µM*	.	.	.	.
Cn1nc(-c2ccc(C(F)(F)F)cc2)nc2c(=O)n(C)c(=O)nc1-2	-2.8%[57.5 µM]	.	.	.	3.98µM*
CCN(CC)CCNC(=O)c1c(C)[nH]c(/C=C2\C(=O)Nc3ccc(F)cc32)c1C	35.5µM*	.	.	.	12.6µM*!
C=CC(=O)Nc1cc2c(Nc3ccc(F)c(Cl)c3)ncnc2cc1OCCCN1CCOCC1	11.2µM*!	-6.2%	.	.	-25.7%
CCc1ccc(-c2nc(CSCC(=O)NCc3ccc(C)cc3)c(C)o2)cc1	-0.1%	i	-7.1%	26.6%	-29.2%
Cc1ccc(OCCn2c(CCNC(=O)c3cccc4ccccc34)nc3ccccc32)cc1	4.6%[57.5 µM]	.	.	.	.
Oc1ccc(C2CNCc3sccc32)cc1O (centres undefined)	.	.	.	.	8.91µM*
O=C(Nc1ccc(F)c(C(F)(F)F)c1)Nc1nc(-c2ccncc2)cs1	4.3%[57.5 µM]	.	.	.	.
Nc1cccc2c(N)cccc12	35.5µM*	.	.	.	-16.6%
Cc1ccc(OCC(=O)NCC(c2ccc(Cl)cc2)N2CCCCC2)cc1 (centres undefined)	79.4µM*	3.2%	-2.2%	-8.3%	-7.0%
OC[C@@]1(O)CO[C@H](OC[C@H]2O[C@@H](OC(CCCCc3ccc(O)cc3)CCc3ccc(O)cc3)[C@H](O)[C@@H](O)[C@@H]2O)[C@@H]1O (some centres undefined)	11.4%[12.6 µM]	.	.	.	5.4%[20.6 µM]
CC(=O)O[C@H]1C[C@@](O)(C(C)C)C2[C@@H](OC(=O)c3ccc(O)cc3)C[C@@]3(C)O[C@H]3C[C@]21C (some centres undefined)	1.5%[29.8 µM]	.	.	.	8.1%[53.3 µM]

Screening results: PubChem BioAssay, National Center for Advancing Translational Sciences (NCATS)
